# Bioassay records from PubChem.
# RAD54 branch = inhibitors of human RAD54 branch migration | RAD54 Holliday junction branch migration, FAM/BHQ fluorescence | hit rate 0.14% among 360,000 | inhibition, % at 10.4 µM;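 active = mean normalized replicate activity at least 40 and at least half of replicates scoring 40 or more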;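 note: 0% = median of neutral control wells and 100% = median of positive control wells; inhibitors cause a drop in the FAM fluorescence signal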
# Target sequence (Q92698 whole entry, looked up): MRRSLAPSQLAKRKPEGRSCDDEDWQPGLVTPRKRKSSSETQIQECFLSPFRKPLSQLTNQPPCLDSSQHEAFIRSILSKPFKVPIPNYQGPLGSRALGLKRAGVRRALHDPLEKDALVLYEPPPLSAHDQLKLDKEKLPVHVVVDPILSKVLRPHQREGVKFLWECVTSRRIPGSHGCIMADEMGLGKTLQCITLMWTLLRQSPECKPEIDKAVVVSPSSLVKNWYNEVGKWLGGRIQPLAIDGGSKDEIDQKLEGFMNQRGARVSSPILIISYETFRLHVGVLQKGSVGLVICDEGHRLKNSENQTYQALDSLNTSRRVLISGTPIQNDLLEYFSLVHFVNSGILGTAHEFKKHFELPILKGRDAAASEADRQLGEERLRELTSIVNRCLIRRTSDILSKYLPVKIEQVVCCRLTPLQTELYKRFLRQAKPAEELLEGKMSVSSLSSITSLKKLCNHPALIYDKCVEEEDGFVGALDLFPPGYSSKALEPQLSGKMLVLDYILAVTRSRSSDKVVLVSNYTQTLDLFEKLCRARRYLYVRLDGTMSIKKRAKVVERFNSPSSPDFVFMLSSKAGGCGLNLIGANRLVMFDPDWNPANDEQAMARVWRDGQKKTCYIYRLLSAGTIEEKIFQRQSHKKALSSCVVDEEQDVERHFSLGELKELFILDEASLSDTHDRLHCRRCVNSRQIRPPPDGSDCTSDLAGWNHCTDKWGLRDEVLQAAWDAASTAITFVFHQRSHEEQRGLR
# Glyco luc inh = blocks N-linked glycosylation in D54 reporter cells. D54 ERlucT glycosylation luciferase reporter, 24 h; percent of 100 nM tunicamycin response. reporter increase, % at 12.5 µM. hit rate 0.23% among 360,000. AID 588692;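 active = mean luciferase reporter signal, scaled so untreated is 0 and the glycosylation-blocking control 100, at or above a set limit in every replicate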;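 note: luciferase carries N-glycosylation sites so blocking glycosylation raises the light; 0% = median of neutral control wells and 100% = median of 100 nM tunicamycin wells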
# Vif imaging = inhibitors of HIV Vif; inhibition, % at 7.49 µM; AID 602346; HEK293T cells, Vif self-association by quenched fluorescence, imaging, 24 h; hit rate 0.35% among 340,000; in the data active = inhibition above about 50%, passing the limit was not always enough
# ABCB6 inh MLPCN = blocks the human ABCB6 transporter; K562-ABCB6 porphyrin accumulation, flow cytometry, 1 h; hits give low values; AID 602162; Q9NP58; hit rate 0.19% among 360,000; fluorescence ratio to DMSO, % at 10 µM;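 active = fluorescence ratio to DMSO below 75%, the collection mean minus 3 SD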;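 note: signal is porphyrin accumulated inside mitochondria; 100% equals median channel fluorescence of DMSO control wells; lower ratio means ABCB6 inhibition with less porphyrin fluorescence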
# Myeloid diff MLP = promotes myeloid progenitor differentiation. ER-HoxA9 myeloid progenitors, lysozyme-GFP differentiation, flow cytometry. AID 624256. calls only at 10 µM. hit rate 1% among 360,000;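 active = normalized GFP-positive differentiation at or above the plate's own cutoff, the solvent-only control mean plus 3 SD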;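 note: cells exposed to compound for four days before flow analysis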
# Myeloid diff = promotes myeloid progenitor differentiation | shares compounds with Myeloid diff MLP | ER-HoxA9 myeloid progenitors, GFP/Mac1 double-positive flow | calls only | hit rate 2% among 2,300;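 active = share of green or green-and-red cells above 9 and 9% in run 1 or 4 and 3% in run 2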
# GFP autofluor = flagged as fluorescent in myeloid differentiation counter-screen. ER-HoxA9 myeloid progenitors, no estrogen, GFP autofluorescence flow cytometry; vehicle wells 0%, positive control 100%. shares compounds with Myeloid diff MLP. hit rate 7.4% among 2,300. fluorescence response, % (concentration not given with the values). AID 651707;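 active = over 5% cells positive for green fluorescent reporter, or over 2% positive for both it and APC stain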;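 note: range taken on the double positive population between DMSO and positive control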
# Starred values were filed as active, the others as inactive; i = inactive; ? = inconclusive; · = not tested or not shown; + = active, no number. An excerpt weighted towards active compounds, which were near 1.6% of everything screened.
SMILES,RAD54 branch,Glyco luc inh,Vif imaging,ABCB6 inh MLPCN,Myeloid diff MLP,Myeloid diff,GFP autofluor
CCOc1ccc(C2=Nn3c(nnc3-c3ccccc3OC)SC2)cc1,-5,10,12,96,?,·,·
C[C@H](CO)N1C[C@H](C)[C@@H](CN(C)Cc2ccncc2)Oc2cc(-c3ccccc3F)ccc2S1(=O)=O,2,·,·,·,·,·,·
O=C(C1=C(O)C(=O)N(CCCN2CCOCC2)C1c1ccccn1)c1cc2ccccc2o1 (stereo unspecified),-11,2,-2,94,i,i,1
COC(=O)C1CC2=C(CCCC2=O)NC1=O (stereo unspecified),-1,2,2,97,i,i,0
CC1(C)CC(=O)C(C=Nc2ccc(C(=O)c3ccccc3)cc2N=CC2=C(O)CC(C)(C)CC2=O)=C(O)C1,·,1,-2,145,+,i,0
CN(C)c1ncnc2c1ncn2C1OC(CO)C(O)C1O (stereo unspecified),-1,-13,?,105,+,i,0
CCN(CC)S(=O)(=O)c1cccc(C(=O)Nc2ccc3c(c2)OCO3)c1,·,0,0,92,i,i,0
C[C@@H]1CN([C@@H](C)CO)C(=O)c2cccc(NC(=O)C3CCOCC3)c2O[C@@H]1CN(C)S(=O)(=O)c1ccccc1,12,·,·,·,·,·,·
CCOc1ccccc1NC(=O)c1ccccc1-c1nc(-c2ccccc2)no1,-1,1,-21,99,+,i,0
N#CC1=C(N)Oc2n[nH]c(-c3ccccc3)c2C12C(=O)Nc1ccccc12 (stereo unspecified),-3,-1,3,97,i,i,0
O=S(=O)(c1ccc2ccccc2c1)N1CCN(c2ccc(O)cc2)CC1,7,-4,-2,102,+,i,0
O=C(CCCN1C(=O)/C(=C/c2ccc3c(c2)OCO3)SC1=S)Nc1ccc(C(=O)O)cc1,-8,2,-2,97,i,·,·
N#C/C(=C\N1CCN(Cc2ccc3c(c2)OCO3)CC1)c1nc2ccccc2s1,-5,-2,4,214,i,+,0
CCCOC(=O)c1c(NC(=O)CCCn2nc([N+](=O)[O-])c(Cl)c2C)sc(C(=O)OC)c1C,·,2,-3,98,i,i,0
COc1ccc(CCNC(=O)C23CN(Cc4ccccc4)CC2C(c2cccc([N+](=O)[O-])c2)=NO3)cc1 (stereo unspecified),-2,0,4,103,i,·,·
CSC[C@H](NC(=O)COc1cc2c(c3oc(=O)c(C)c(C)c13)CCC(C)(C)O2)C(=O)O,-4,0,-2,98,i,·,·
C[C@@H]1CN([C@H](C)CO)C(=O)c2cc(NC(=O)c3ccccc3)ccc2O[C@@H](C)CCCCO[C@@H]1CN(C)C(=O)Nc1cccc2ccccc12,1,·,·,·,·,·,·
CCCn1nnnc1SCC(=O)N1CCCC1,0,2,4,96,i,·,·
CN(CCc1ccccn1)Cc1ccc(Cl)c(Cl)c1,3,-1,-2,99,i,·,·
O=C(Nc1ccccc1)C1CC(=O)N(Cc2ccccc2)C1 (stereo unspecified),8,-1,-5,96,·,·,·
CCCCCCN1CCN(C2CN(Cc3cn(Cc4ccc(C)cc4)nn3)S(=O)(=O)C2)CC1 (stereo unspecified),·,·,·,102,i,i,0
COc1ccc(-c2cc(=O)oc3c(C)c(OCC(=O)N(C)C)ccc23)cc1,-17,-3,2,155,+,i,0
O=c1[nH][nH]cc1C=Nc1ccccc1O,·,-2,1,68*,+,+,0
CCCCN1C(N)=NC[C@@H]1Cc1ccc(O)cc1,-6,0,2,97,+,i,1
Cc1c(CCOC(=O)CC23CC4CC(CC(C4)C2)C3)sc[n+]1CC(=O)c1ccc(Br)cc1,8,-8,-5,100,+,i,0
COc1ccc(NC(=O)Nc2ccc3c(c2)CC(=O)N([C@@H](C)CO)C[C@@H](C)[C@H](CN(C)S(=O)(=O)c2c(C)noc2C)O3)cc1,1,·,·,·,·,·,·
CC(C)NC(=O)Nc1ccc2c(c1)CC(=O)N([C@H](C)CO)C[C@H](C)[C@H](CN(C)C(=O)Nc1ccccc1)O2,4,·,·,·,·,·,·
